From PubChem BioAssay (NCI) come the findings set out here.

This is part of a sample that, as a whole, favours compounds with a hit. Of some 83,000 tested, about 20% had one in any assay.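 Activity criterion: percent growth below 10, measured after cells in 96-well plates were exposed to a single compound concentration for 48 hours.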 Values without a mark were called inactive. Active and inactive are the calls of the source.

In this assay the test system is HL-60(TB) leukemia. The experiment in a line: NCI-60 one-dose screen, 48 h (100 = growth as untreated, 0 = no growth, -100 = all killed). The note with it: 10 µM unless noted.
Consider `COc1ccc2[nH]cc(-c3nc(-c4c[nH]c5ncccc45)cs3)c2c1`, for which the growth was 13.9%.

Turning to `OC(c1ccc(F)c(C(F)(F)F)c1)c1cnccc1NC1CCCCC1` (stereo not given), the growth was 30.9%.

For `CCC(C)C(N)C(=O)NNc1n[nH]c(=S)n1N` (stereo not given), the growth is 100%.

In the case of `COc1cc2c(cc1OCCCOc1cc3c(cc1OC)C(=O)N1CCC[C@H]1C=N3)C=CC(C)(C)O2`, the growth is 102%.

As for `CCCCCCCCCCCC(c1ccccc1)[N+](C)(C)C` (stereo not given), the growth was -30.5% (active).

On to `Cc1ccc(-c2nc([P+](c3ccccc3)(c3ccccc3)c3ccccc3)c(S(=O)(=O)c3ccc(C)cc3)o2)cc1`, for which the growth is -14.4% (active).

On to `CC(C)CCN(CCC(C)C)CC(O)c1cc2c(c3ccccc13)CCCC2` (stereo not given), for which the growth is 78.6%.

As to `COc1cc(OC)c2c(c1Cl)O[C@]1(C2=O)C(OCc2ccccc2)=CC(=O)C[C@H]1C`, the growth was -12% (active).

Regarding `S=C1CCCC(=S)N1`, the growth was 101%.

With `Cc1ccc(-c2nc3c(N=Nc4ccc(S(N)(=O)=O)cc4)c(N)nn3c(N)c2C#N)cc1`, the growth was 2.71% (active).

For the molecule `Cc1ccc[n+](CC(=O)c2cccc3ccccc23)c1`, the growth was 96.9%.

As for `Nc1c(C(=O)Nc2ccccc2)sc2nc3c(cc12)C(=O)CCC3`, the growth was 19.4%.

Consider `CC(=O)[C@H]1CC[C@H]2[C@@H]3CCC4=CC(=O)C=C[C@]4(C)[C@H]3CC[C@]12C`, for which the growth was 90.9%.

In the case of `Oc1c(Cl)cc(Cl)cc1CNc1nccnn1`, the growth was 115%.

For the molecule `COC1=CC=CC2(OC)C3(O)CCCc4cccc(c43)N3C(=O)COC132` (stereo not given), the growth is 98.6%.

With `C=C1C(=O)O[C@H]2[C@H]1CC/C(CNC(=O)/C1=C/CC[C@@]3(C)O[C@H]3[C@H]3OC(=O)C(=C)[C@@H]3CC1)=C\CC[C@@]1(C)O[C@@H]21`, the growth was 57.4%.

Regarding `O=C1N(Cc2ccccc2Cl)c2ccccc2C12NN=C(c1ccccc1)S2` (stereo not given), the growth was 58.5%.

Turning to `CC(=O)N(C(C)=O)c1ccc(C)cc1`, the growth is 92.9%.

With `N[C@@H]1CCC[C@H]1NCCCCN1C(=O)c2cccc3cccc(c23)C1=O`, the growth is 91.1%.

For the molecule `CN(C)Cc1ccc(O)c(C(=O)O)c1`, the growth was 107%.

Regarding `O=c1nc2n(nc1/C=C/c1ccco1)CC(c1ccc(Cl)cc1)=NN2`, the growth is 70.1%.

On to `c1ccc2cc(Cn3cc(CSc4nc5ccccc5s4)nn3)ccc2c1`, for which the growth was 102%.

For `Clc1ccc(N/N=C(\c2ccccc2)c2ccccn2)nc1`, the growth was -28.3% (active).

As to `COc1ccc(/C=C/C(=O)c2cc3c(N)c(C(=O)Nc4cccc(Cl)c4C)sc3nc2C)cc1`, the growth was 4.92% (active).

Consider `Cc1nccc2c3ccc(OCc4cn(-c5ccc(Cl)cc5)nn4)cc3n(CCCc3ccccc3)c12`, for which the growth is -64.9% (active).

Consider `Cc1cc(Cl)c2ccc(N(C)C)cc2n1`, for which the growth is 93.6%.

As to `NCCNc1ccc2cc(-c3nc4ccccc4[nH]3)c(=O)oc2c1`, the growth is 80.1%.

As to `Cc1nc(-c2ccccc2)cc2c(O)c(C(=O)N/N=C/Cc3ccccc3)[nH]c(=O)c12`, the growth is 76.8%.

Regarding `O=C(Nc1ccc(Nc2ncnc3sc4c(c23)CCOC4)cc1)Nc1ccc(Cl)c(C(F)(F)F)c1`, the growth was 98.9%.

Turning to `CN1CCN(c2ccc(Nc3ncc4[nH]c(=O)n(Cc5ccccc5N)c4n3)cc2)CC1`, the growth was 97.2%.

As to `COc1cc(NC(C)CCCN)c2ncccc2c1Oc1ccc(Cl)cc1` (stereo not given), the growth was 94.8%.

`O=C(Nc1ccc(F)cc1F)c1cc(Cl)ccc1O`: the growth was -31.4% (active).

For `C1=CC2(C=C1)OC21CCC2(C=CC3(C2)OC3C2CCCCC2)CC1` (stereo not given), the growth is 105%.

`C=C1C(=O)O[C@H]2[C@H]1CC/C(COC(=O)NCc1ccc(Cn3c(=O)sn(CCCl)c3=O)cc1)=C\CC[C@@]1(C)O[C@@H]21`: the growth is -21.4% (active).

For `O=C1/C(=C/c2ccc(Cl)cc2)CCC/C1=C\c1ccc(Cl)cc1`, the growth was 83%.

As to `CCN(CC)CCN1CC(=O)Nc2cc(Cl)ccc21`, the growth is 98.9%.

For the molecule `O=C(NCCc1ccccn1)OCc1nc2nc(Cl)nc(N3CCOCC3)c2[nH]1`, the growth was -47.6% (active).

`O=c1cc(CSc2nnc(-c3ccccc3)n2-c2ccc(F)cc2)c2ccc3ccccc3c2o1`: the growth was 99.5%.

On to `CCOC(=O)C1=C(C)N2C(=NC3=C(CCCC/C3=C\c3ccccc3)C2c2ccccc2)S1` (stereo not given), for which the growth is 101%.

Turning to `Cc1ccc(Nc2ccc(O)c3c2C(=O)c2c(O)ccc(Nc4ccc(C)cc4)c2C3=O)cc1`, the growth was 108%.
